Screening results from PubChem.
Shown are actives, neighbours in structure and some others; about 19% of the full set was active somewhere.
HT1080NT lethal – qHTS for induction of synthetic lethality in tumor cells producing 2HG: qHTS for the HT-1080-NT fibrosarcoma cell line; HT-1080-NT fibrosarcoma viability, CellTiter-Glo ATP luminescence, 48 h; Potency, µM (series often up to 46.1 µM), without a hit: at the highest dose activity, negative = less viability, usual class: cytotoxic; 360,000 compounds, 1.6% hits; AID 686970, 2013;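 note: NT is the 2HG producing partner of a matched IDH1 knockdown line; potency is the fitted concentration of half-maximal effect; 0% = DMSO-treated cells and -100% = media-only wells without cells; nearly all actives have a fitted effect of over 55% in size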
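Fibrosarcoma NT cells, 750 per well in 5% FBS RPMI, were exposed to compound for 48 hours. Viability: CellTiter-Glo luminescence.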
TDP1 cell noCPT – qHTS for Inhibitors of human tyrosyl-DNA phosphodiesterase 1 (TDP1): qHTS in cells in absence of CPT. DT40 Tdp1-/- hTDP1 cells, no CPT, ATP luminescence, 48 h. Potency, µM (doses to about 46.2 µM), for the others: at the top dose activity change, negative = growth inhibition, actives largely listed as inhibitors. AID 686978, 2013. 420,000 compounds, 15% hits; note: potency is the fitted concentration of half-maximal effect; nearly all actives have a fitted effect of over 55% in size
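Compound effects on proliferation are scored in DT40 Tdp1-/-;hTDP1 cells in the absence of CPT. ATP levels (CellTiter-Glo luminescence) are recorded after a ≥48 hr, 37 °C incubation.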
IL1B secr inh – qHTS for Inhibitors of Inflammasome Signaling: IL-1-beta AlphaLISA Primary Screen; activity change, % at 57.5 µM; THP-1 LPS/ATP IL-1B secretion, AlphaLISA, 16 h; hits give low values; 360,000 compounds, 4.7% hits; AID 743279, 2014; in the data active = activity change below about -50%; inconclusive = mostly about -30% to -49%
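THP-1 cells pretreated 1 hr with compounds (up to 57.5 uM final), then stimulated with LPS (250 ng/mL final) plus ATP (1.25 mM final); secreted IL-1B measured by AlphaLISA after 16 hr, decreased signal indicating inhibition.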
DT40 TDP1 CPT – qHTS for Inhibitors of human tyrosyl-DNA phosphodiesterase 1 (TDP1): qHTS in cells in presence of CPT | chicken DT40 Tdp1-/-;hTDP1 cells + 20 nM CPT, ATP luminescence, 48 h | Potency, µM (top dose mostly 46.2 µM), inactives show at the highest dose activity change, negative = growth inhibition, most hits filed as inhibitors | 420,000 compounds, 12% hits | AID 686979, 2013; note: potency is the fitted concentration of half-maximal effect; nearly all actives have a fitted effect of over 55% in size
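Chicken DT40 Tdp1-/- cells stably complemented with human TDP1 were seeded at 400 cells/well in medium containing 20 nM camptothecin, exposed to pin-transferred compounds, and grown at 37 °C for at least 48 hr. Viability was read as ATP luminescence.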
HT1080 IDH1KD tx – qHTS for induction of synthetic lethality in tumor cells producing 2HG: qHTS for the HT-1080-IDH1KD cell line; HT-1080 IDH1 knockdown viability, ATP luminescence, 48 h; Potency, µM (titrated, usually from 46.1 µM), for the others: top-dose activity, negative = toxicity, actives largely listed as cytotoxic; 360,000 compounds, 2% hits; AID 686971, 2013;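 note: potency is the fitted concentration of half-maximal effect; 0% = DMSO wells and -100% = cell-free medium wells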
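Cytotoxicity counter-line: IDH1KD HT-1080, 48 h, CellTiter-Glo. Curves classed by r2, magnitude and activity.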
* = called active by the depositor; ? = inconclusive; . = no result shown; [ ] = another dose, or the depositor's remark. Unless noted, calls come from the whole dose curve; as a rule, active = well fitted curve in the direction sought with a large enough effect; inconclusive = small, poorly fitted or top-dose-only effect, or another doubt; inactive = no such curve, though single readings can be large; an effect the other way counts as inactive or inconclusive. Unless noted, % is set by controls: 0 for no effect and ±100 for the full control effect.

SMILES	HT1080NT lethal	TDP1 cell noCPT	IL1B secr inh	DT40 TDP1 CPT	HT1080 IDH1KD tx
COc1ccc(S(=O)(=O)Nc2ccc3c(c2)N(C(C)=O)CCC3)cc1F	.	18.4µM*	.	14.6µM*	.
Cc1ccc2nc(-c3ccsc3)c(Nc3ccccc3C)n2c1	.	7.31µM*	.	6.51µM*	.
O=C(Nc1nnc(-c2ccccc2)o1)C1CCCN1S(=O)(=O)c1cccs1 (stereo unspecified)	-16.6%	?	-59.3*	-29.4%	0.4%
Cc1ccc(Cn2c3ccccc3c3cnn(CC(=O)Nc4cc(Cl)ccc4C)c(=O)c32)cc1	.	-26.8%	.	9.3%	.
Cc1ccc(C(=O)N/N=C\c2ccc([N+](=O)[O-])s2)cn1	2.0%	11.6µM*	-5.1	10.3µM*	8.2%
Cn1c(SCc2ccccc2)nnc1-c1c[nH]c2ccccc12	10.0%	?	-16.6	?	-1.7%
COc1ccc(OC)c(S(=O)(=O)N2CCC(C(=O)Nc3ccc(C)c(C)c3)CC2)c1	-3.0%	20.6µM*	-18.3	16.4µM*	-8.7%
CC(OC(=O)c1ccc([N+](=O)[O-])s1)C(=O)Nc1ncc(Cl)cc1Cl (stereo unspecified)	9.8%	-18.6%	0.0	?	-1.1%
CCN1CCC(N(Cc2cccc(OC)c2)C(=O)Nc2cccc(C(F)(F)F)c2)CC1	.	20.6µM*	.	?	.
Cc1ccc(C2Cc3cc(O)c(O)cc3CN2)cc1 (stereo unspecified)	?	16.4µM*	13.0	14.6µM*	?
COCc1ccc(C(=O)N2CCOc3c(cc(-c4cc(C)c5cccc(OC)c5n4)cc3OC)C2)o1	.	-7.6%	.	13.5%[9.04 µM]	.
COc1cccc(NC(=O)CCSc2nnc3scc(-c4ccccc4)n23)c1	-1.0%	-10.0%	17.6	-0.1%	-2.1%
CC(=O)N1CCN(c2ccccc2NC(=O)c2ccc(-c3cccc([N+](=O)[O-])c3)o2)CC1	-8.8%	16.4µM*	-11.3	23.1µM*	-8.0%
COc1ccc(N2CCN(C(=O)COC(=O)COc3ccc(C#N)cc3)CC2)cc1	16.2%	2.5%	5.6	0.3%	17.0%
O=S(=O)(NCc1ccccc1)c1ccc(Br)c2nsnc12	15.8%	-25.6%	-72.0*	4.5%	5.2%
Cc1cc(-n2nc3ccc(Cl)cc3n2)c(O)c(C(C)(C)C)c1	.	4.4%	.	0.4%	.
O=S1(=O)NC2c3ccccc3CC2O1 (stereo unspecified)	-2.6%	?	7.4	11.6µM*	-0.1%
Cc1ccc2c(CN3CCC(C)CC3)cc(=O)oc2c1C	18.6%	?	-4.8	?	20.8%
CCNC(=O)C1(C)CCCN1Cc1cccc(C(F)(F)F)c1 (stereo unspecified)	12.0%	18.4µM*	31.3	18.4µM*	4.7%
COc1cccc(NC(=O)Cn2c(=O)n(Cc3ccc4c(c3)OCO4)c(=O)c3oc4ccccc4c32)c1	.	-12.9%	.	-8.4%	.
O=C(NC1CC1)C1CCN(C(=O)c2ccc(Cl)cc2Cl)CC1	23.9%	14.1%	-1.2	-1.1%	-7.6%
Nc1nc(-c2ccccc2)cc(-c2ccccc2O)n1	-26.0%	?	-60.7*	?	?
CC[C@]12c3[nH]c4ccc(Cl)cc4c3CCN1C(=O)[C@@H](CC(=O)NCCC1=CCCCC1)C[C@@H]2C(=O)N1CCN(C(=O)C2CC2)CC1	-6.1%	25.9µM*	-13.4	?	-0.1%
CN(C)c1ccc(CC(=O)N2CCCC(c3cc(C(=O)Nc4ccc(C(C)(C)C)cc4)no3)C2)cc1 (stereo unspecified)	-17.0%	?	-3.5	?	10.3µM*
CCOC(=O)c1cccnc1SCC(=O)N(CC)c1cccc(C)c1	-5.5%	?	1.3	23.1µM*	0.4%
